Source: PubChem BioAssay (National Center for Advancing Translational Sciences (NCATS))
The list is not random: actives were taken first. Their share in the collection is about 6.2%.
HT1080 IDH1KD tx – kills HT-1080 cells with IDH1 knockdown; HT-1080 IDH1 knockdown viability, ATP luminescence, 48 h; Potency, µM (titrated, usually from 46.1 µM), for inactives: at the top dose activity, negative = toxicity, actives largely listed as cytotoxic; 360,000 tested, 2% active;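 note: 0% = DMSO wells and -100% = cell-free medium wells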
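Luminescent ATP read-out (CellTiter-Glo, 10 min at room temperature) after 48 h compound exposure at 37 °C gave viability of IDH1-knockdown HT-1080 cells. Activity was normalised to DMSO and cell-free wells, then fitted as concentration-response curves.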
KB-3-1 tox – kills parental KB-3-1 adenocarcinoma cells; Potency, µM (series often up to 46.1 µM), usual class: cytotoxic; KB-3-1 viability, CellTiter-Glo ATP luminescence, 72 h; 400,000 tested, 1.4% active; note: % is set by controls: 0 for no effect and ±100 for the full control effect; nearly all actives have a fitted effect of over 60% in size
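Cytotoxicity in the drug-sensitive parental line KB-3-1 was scored as loss of CellTiter-Glo luminescence following 72 h incubation with compound. Values come from curve fitting of normalized concentration-response data.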
KB-V1 cytotox – kills drug-selected multidrug resistant KB-V1 cells | Potency, µM (doses to about 46.1 µM), usual class: cytotoxic | 400,000 tested, 3.4% active | KB-V1 MDR cells viability, CellTiter-Glo, 72 h; note: % is set by controls: 0 for no effect and ±100 for the full control effect; nearly all actives have a fitted effect of over 60% in size
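Readout: CellTiter-Glo luminescence, 10 min after addition. Cells: KB-V1 MDR subline, 72 h at 37 degrees C with compound. Analysis: corrected, normalized data fitted to concentration-effect curves.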
S2 tox – viability counter-screen for ATXN expression inhibitors | S2 cells (HEK-293 line with an ATXN2-luciferase reporter) viability, CellTiter-Fluor protease fluorescence, 24 h | Potency, µM (highest dose often 56.7 µM), most hits filed as cytotoxic | 400,000 tested, 0.49% active | AID 651635; note: nearly all actives have a fitted effect of over 40% in size
ATXN2 expr inh – ATXN2 expression inhibition; HEK-293 ATXN2-luciferase reporter, luminescence, 24 h; Potency, µM (series often up to 57 µM), without a hit: at the top dose activity change, negative = inhibition, hits mostly inhibitors; 360,000 tested, 0.72% active; AID 1745845; note: % is set by controls: 0 for no effect and ±100 for the full control effect; nearly all actives have a fitted effect of over 55% in size
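ATXN2-luciferase reporter cells (luciferase flanked by upstream and downstream ATXN2 gene portions) were treated 24 h at 37 °C with compounds at up to 57 uM. SteadyGlo luminescence gave expression; GF-AFC fluorescence gave viability.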
HT1080-NT tox – kills 2HG-producing HT-1080-NT fibrosarcoma cells. HT-1080-NT fibrosarcoma viability, CellTiter-Glo ATP luminescence, 48 h. Potency, µM (titrated, usually from 46.1 µM), inactives show at the highest dose activity, negative = less viability, most hits filed as cytotoxic. 360,000 tested, 1.6% active. AID 686970;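 note: NT is the 2HG producing partner of a matched IDH1 knockdown line; 0% = DMSO-treated cells and -100% = media-only wells without cells; nearly all actives have a fitted effect of over 55% in size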
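Luminescent CellTiter-Glo readout after 48 hours of compound exposure at 37 degrees C defined viability of HT-1080-NT cells. Activity was normalized to DMSO wells and cell-free media wells; concentration-response curves were fitted and assigned curve classes.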
* marks the source's active call; other numbers are inactive results; i = inactive; ? = inconclusive; nt = not tested or not shown; [ ] = remark or other dose. Calls come from the whole dose curve; as a rule, active = well fitted curve in the direction sought with a large enough effect; inconclusive = small, poorly fitted or top-dose-only effect, or another doubt; inactive = no such curve, though single readings can be large; an effect the other way counts as inactive or inconclusive. Potency is the fitted concentration of half-maximal effect.

SMILES	HT1080 IDH1KD tx	KB-3-1 tox	KB-V1 cytotox	S2 tox	ATXN2 expr inh	HT1080-NT tox
COc1ccc(NC(=O)CN(C)C(=O)COc2ccccc2Cc2ccccc2)cc1	-4.7%	i	i	i	-17.8%	1.9%[9.24 µM]
CCCCN(C)CCNC(=O)c1ccc(Cn2c(=S)[nH]c3ccc(Br)cc3c2=O)cc1	14.6µM*	i	i	i	nt	20.6µM*
NC(=O)c1ccccc1NC(=O)CCc1ccccc1	4.7%	i	i	i	23.3%	6.8%
NC(=O)c1ccccc1NC(=S)NC(=O)CCc1ccccc1	3.26µM*	i	i	?	-11.8%	3.26µM*
Cc1cc(OCC(=O)N2CCC(c3nc4ccccc4s3)CC2)ccc1Cl	nt	i	?	?	?	nt
O=c1cc(-c2cccc(F)c2)[nH]c2ccccc12	1.46µM*	0.366µM*	?	?	4.7%	1.84µM*
CCCCN(CC)CCNC(=O)CCn1cnc2onc(-c3ccc(F)cc3)c2c1=O	nt	i	i	i	-18.3%	nt
CCOc1ccc(NC(=O)CC(C)S(=O)(=O)c2ccc3c(c2)NC(=O)CO3)cc1 (stereo not given)	1.3%	i	?	i	31.2%	-2.1%
COc1ccc(CN2CCOc3ccc(C(O)c4cccnc4)cc3C2)cc1O (stereo not given)	nt	nt	nt	i	nt	nt
COC(=O)c1c(NC(=S)Nc2cc(OC)c(Cl)cc2OC)sc2c1CCCCC2	15.5%	i	20.6µM*	i	-1.4%	-7.9%
COc1ccc(C)cc1N1C(=N)/C(=C2/Nc3ccccc3S2)C(c2ccccc2)C1=O (stereo not given)	-11.4%	?	20.6µM*	i	2.6%	-13.5%
CCOc1ccc(/C=N/NC(=O)C(O)c2ccccc2)c(O)c1 (stereo not given)	11.6µM*	i	i	i	31.6µM*	?
CCc1nnc(NC(=O)CSc2nnc3c(C)cc4c(C)ccc(C)c4n23)s1	6.51µM*	4.11µM*	i	i	-3.5%	5.8µM*
Cc1ccc(/C=C2\SC(=S)N(CCCC(=O)Nc3ccccn3)C2=O)cc1	-6.7%	?	?	i	3.16µM*	0.2%
CCCN(C(=O)c1cc2c(s1)-c1c(C)cccc1OC2)c1ccc(OCC)cc1	nt	i	i	i	6.4%	nt
CC(OC(=O)c1cccc(O)c1)C(=O)N(C)Cc1ccccc1 (stereo not given)	16.1%	i	?	i	10.4%	0.7%
CCN(CC(=O)Nc1ccc2c(c1)OCCO2)C(=O)/C=C/c1ccc([N+](=O)[O-])cc1	15.4%	i	20.6µM*	?	5.8%	6.6%
O=c1c2sc3ccccc3c2n(Cc2cccc(C(F)(F)F)c2)c(=O)n1-c1ccccc1	nt	i	i	?	-0.9%	nt
Cc1cc2c(cc1CC(=O)c1sccc1S(=O)(=O)Nc1onc(C)c1Cl)OCO2	nt	nt	nt	i	-3.6%	nt
c1ccc(-c2ccc3[nH]ccc3c2)cc1	5.4%	i	i	i	46.1%	12.0%
Cc1c(C(=O)Nc2cccc(C#N)c2)sc2nc3n(c(=O)c12)CCCCC3	nt	i	i	nt	nt	nt
CCCn1c(NC(=O)c2ccccc2)nc2ccccc21	-29.6%	?	14.6µM*	i	7.1%	-22.6%
COc1cc(C=CC(=O)c2cc(OC)c(OC)c(OC)c2)cc(OC)c1OC	23.1µM*	6.51µM*	?	?	?	?
CCOCCCn1c(=N)c(C(=O)NCc2ccc3c(c2)OCO3)cc2c(=O)n3cccc(C)c3nc21	?	6.51µM*	i	?	?	2.8%[9.24 µM]
COc1cc2ccccc2ccc1=NO	-15.5%	?	16.4µM*	?	?	-9.8%
SMILES	HT1080 IDH1KD tx	KB-3-1 tox	KB-V1 cytotox	S2 tox	ATXN2 expr inh	HT1080-NT tox
CC(C)CN(C)Cc1c(C(=O)N2CCc3ccccc3C2)nc2ccc(Cl)cn12	-29.4%	?	16.4µM*	i	-13.1%	?
CN(C)c1ccc(/C=C/c2ccnc3c(Cl)cccc23)cc1	nt	16.4µM*	?	nt	nt	nt
CN(C)CC1CCCCC1OC(=O)c1ccc(Cl)cc1 (stereo not given)	2.4%	i	?	i	-4.0%	0.5%
CCc1ccc(/C=N/NC(=O)c2cc(-c3ccncc3)nc3ccccc23)s1	?	4.61µM*	i	i	-10.9%	?
COc1cc(NC(=O)c2cnc(NCc3ccccc3)nc2C)cc(OC)c1OC	?	?	10.3µM*	i	-36.0%	?
Cc1nn(-c2ccccc2)nc1C(=O)c1c(C)[nH]n(-c2ccccc2)c1=O	4.6%	16.4µM*	20.6µM*	i	?	1.7%
COc1ccc(Cn2c(C(=O)O)c(CNC3CCC(C)CC3)c3ccc(C)cc32)cc1 (stereo not given)	nt	i	i	i	1.0%	nt
CCN(CC)C(=O)Cn1cc(SCC(=O)Nc2ccccc2C)c2ccccc21	nt	i	i	i	-5.7%	nt
Cc1ncc2c(c1CNC(=O)c1ccc3c(c1)OCO3)CCN(C(=O)C1Cc3ccccc3O1)C2 (stereo not given)	nt	nt	nt	i	nt	nt
CN(C)c1ccc(/C=C2\C(=O)/C(=C\c3ccc(N(C)C)cc3)c3ccccc32)cc1	nt	i	i	nt	nt	nt
N#Cc1ccccc1Cn1cc(/C=C/[N+](=O)[O-])c2ccccc21	23.1µM*	?	?	nt	?	23.1µM*
Cc1c(Br)cnc2ccccc12	nt	i	i	nt	nt	nt
c1csc(-c2nc(N3CCN(Cc4ccc5c(c4)OCCO5)CC3)c3ccccc3n2)c1	6.2%	nt	nt	nt	nt	-1.8%
COCCN1C(=O)/C(=C/c2ccc(OCc3ccc(C(=O)O)cc3)c(OC)c2)SC1=Nc1ccccc1	-17.0%	i	20.6µM*	i	-1.1%	-22.0%
O=c1[nH]c(=O)n(Cc2ccccc2)c2nc(-c3ccc(Oc4ccc(F)cc4)c([N+](=O)[O-])c3)n(CCO)c12	?	?	?	?	?	20.6µM*
CC(C)OCCCNC(=O)c1ccc2c(c1)N(Cc1c(F)cccc1Cl)C(=O)c1ccccc1S2	nt	i	i	i	?	nt
